Source: PubChem BioAssay AID651593 (National Center for Advancing Translational Sciences (NCATS), 2012)
In all, about 1,100 compounds went through this assay and about 860 (78%) were called active. Roughly 19% stayed inconclusive and do not appear here. The call rests on the fitted dose curve; in most records, active means well fitted activation curve with a large enough effect; inconclusive means small, poorly fitted or top-dose-only effect; inactive means flat fitted curve, though single readings scatter. So high a share suggests a set chosen from earlier hits. The list shows a part of the results.

Test: qHTS of Nrf2 Activators: Hit Validation in Primary Assay; further: nearly all actives have a fitted effect of over 70% in size; on activation: 0% is about no effect
Conditions: Nrf2/ARE reporter cell assay; Potency: activation; series mostly up to 46.1 µM; activation: at the top concentration
In short: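 Luminescence from Steady-Glo lysis reagent, read after 30 min, reported ARE-luciferase activity in AREc32_fluc stable cells. Compounds were tested at several concentrations, incubated 24 h at 37 °C with 5% CO2 following overnight seeding.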
Potency means the concentration at half of the fitted maximal effect.

Question: For `O=c1c(-c2ccco2)[n+]([O-])c2ccccc2n1OCc1c(F)cccc1F`, which Potency is on record?
Answer: Its Potency is 0.58 µM (active).

Question: With `Fc1cccc(Cl)c1/C=N/Nc1ccccn1` as the compound, how does the Potency read?
Answer: Its Potency is 4.11 µM (active).

Question: With `Nc1c(C(=O)c2cccs2)oc2ccccc12` as the compound, how does the Potency read?
Answer: Its Potency is 6.51 µM (active).

Question: With `COC(=O)c1cc(=O)nc(NN=Cc2ccco2)s1` as the compound, how does the Potency read?
Answer: Its Potency is 0.58 µM (active).

Question: With `COc1ccc2[nH]c3c(NCc4ccco4)ncnc3c2c1` as the compound, how does the Potency read?
Answer: Its Potency is 2.59 µM (active).

Question: With `N#Cc1c(-c2ccco2)cc(-c2ccc(F)cc2)nc1N` as the compound, how does the Potency read?
Answer: The Potency was 2.31 µM (active).

Question: Which Potency does the source give for `CCn1c(=N)n(CC(=O)c2cccc([N+](=O)[O-])c2)c2ccccc21` here?
Answer: Its Potency is 2.31 µM (active).

Question: For `CN1C2CCC1/C(=C\c1ccccc1)C(=O)/C2=C\c1ccccc1`, which Potency is on record?
Answer: Its Potency is 2.91 µM (active).

Question: With `CC(C)Oc1ccccc1/C=N/Nc1ccccc1[N+](=O)[O-]` as the compound, how does the Potency read?
Answer: The Potency was 3.26 µM (active).

Question: With `O=[N+]([O-])c1ccc(NN=Cc2ccco2)nc1` as the compound, how does the Potency read?
Answer: The Potency was 0.731 µM (active).

Question: With `CCCCn1c(O)c(N=Nc2ccccn2)c2ccccc21` as the compound, how does the Potency read?
Answer: Its Potency is 2.91 µM (active).

Question: With `O=C(Nc1cc(-c2nc3cc(Cl)ccc3o2)ccc1Cl)c1ccco1` as the compound, how does the Potency read?
Answer: The Potency was 1.3 µM (active).

Question: With `CN1CCN(CCCNC(=O)c2cc3c(=O)n(C)c4ccccc4c3s2)CC1` as the compound, how does the Potency read?
Answer: The Potency was 8.2 µM (active).

Question: With `C(=N/n1c2ccccc2c2ccccc21)/c1ccco1` as the compound, how does the Potency read?
Answer: Its Potency is 2.31 µM (active).

Question: Which Potency does the source give for `O=C(N/N=C/C(Br)=C/c1ccccc1)c1ccc([N+](=O)[O-])cc1` here?
Answer: The Potency was 18.4 µM (active).

Question: For `COc1ccc(-c2cc3ccccc3c(=O)o2)cc1`, which Potency is on record?
Answer: Its Potency is 4.61 µM (active).

Question: With `CCn1nc(C)c(Br)c1-c1nc(-c2cccc(C)c2)no1` as the compound, how does the Potency read?
Answer: Its Potency is 8.2 µM (active).

Question: Which Potency does the source give for `Nc1c(C(=O)c2ccc(Br)s2)oc2ccccc12` here?
Answer: The Potency was 5.17 µM (active).

Question: Which Potency does the source give for `O=C(CCCCCCC(=O)Nc1ccccc1)NO` here?
Answer: The Potency was 2.31 µM (active).

Question: For `C/C(=N\NC(=S)NCC(C)(C)C)c1cc(F)cc(F)c1O`, which “activation” value is on record?
Answer: Its value is 7.88% (inactive).

Question: With `O=c1oc2ccccc2cc1-c1nc2c(s1)CCc1ccccc1-2` as the compound, how does the Potency read?
Answer: The Potency was 3.26 µM (active).

Question: For `O=C1C(=Cc2cccc(F)c2)Cc2ccccc21`, which Potency is on record?
Answer: The Potency was 13 µM (active).

Question: Which Potency does the source give for `Cc1cc(N2CCOCC2)n2nc(-c3cccc(F)c3)cc2n1` here?
Answer: Its Potency is 1.46 µM (active).

Question: Which Potency does the source give for `Clc1cccc(Cc2c(-c3ccco3)nc3c4ccccc4ccn23)c1` here?
Answer: The Potency was 8.2 µM (active).

Question: Which Potency does the source give for `O=c1cc(-c2ccco2)nc(SCc2cccc(Cl)c2)[nH]1` here?
Answer: Its Potency is 1.16 µM (active).

Question: Which Potency does the source give for `O=C(NC(=S)Nc1cccc2cccnc12)c1cccs1` here?
Answer: Its Potency is 2.91 µM (active).

Question: Which “activation” value does the source give for `Cc1sc2ncnc(Sc3nnnn3-c3ccccc3)c2c1C` here?
Answer: Its value is 15.9% (inactive).

Question: For `O=C(CCS(=O)(=O)c1ccccc1)Nc1nc2ccc(F)cc2s1`, which Potency is on record?
Answer: Its Potency is 18.4 µM (active).

Question: Which Potency does the source give for `Cc1ccccc1C(=O)Nc1nc2c(C)csc2c(=O)s1` here?
Answer: The Potency was 2.91 µM (active).

Question: With `Cc1ccc(C(=O)OCc2c(C)noc2C)cc1NC(=O)c1ccco1` as the compound, how does the Potency read?
Answer: Its Potency is 4.11 µM (active).

Question: For `CCn1c(/C=C/c2ccccc2F)nc2ccccc2c1=O`, which Potency is on record?
Answer: The Potency was 2.31 µM (active).

Question: Which Potency does the source give for `Cc1ccc2cccc(NC(=S)NC(=O)c3ccccc3)c2n1` here?
Answer: Its Potency is 4.61 µM (active).

Question: Which Potency does the source give for `COc1ccc(NC(=O)c2cc(-c3cccs3)on2)c(OC)c1` here?
Answer: The Potency was 1.3 µM (active).

Question: Which Potency does the source give for `Oc1ccccc1-c1csc(-c2ccccc2)n1` here?
Answer: The Potency was 7.31 µM (active).

Question: Which Potency does the source give for `O=[N+]([O-])c1cc2c(cc1Br)-c1ccccc1C2` here?
Answer: The Potency was 2.31 µM (active).

Question: Which Potency does the source give for `Nc1c(C(=O)Nc2ccccc2Br)sc2nc(-c3cccs3)ccc12` here?
Answer: The Potency was 14.6 µM (active).

Question: For `COc1ccc2c(c1)C1=NN(/C(C)=C/C(C)=O)C(c3cccc(F)c3)C1CC2` (stereo not drawn), which Potency is on record?
Answer: The Potency was 5.8 µM (active).

Question: With `Nc1ccc2c(Cl)cc(Cl)cc2c1` as the compound, how does the Potency read?
Answer: The Potency was 2.31 µM (active).

Question: Which Potency does the source give for `Oc1ccc(CNc2ccccc2O)cc1` here?
Answer: The Potency was 16.4 µM (active).

Question: Which Potency does the source give for `OCCC#Cc1c(-c2ccsc2)sc2ccccc12` here?
Answer: Its Potency is 2.31 µM (active).

Question: For `CSc1nsc(SC)c1C(=O)Nc1ccc(C)cc1`, which Potency is on record?
Answer: Its Potency is 16.4 µM (active).

Question: With `COC(=O)c1ccc2nc(-c3cccc(Cl)c3)c(Cc3ccccc3OC)n2c1` as the compound, how does the Potency read?
Answer: Its Potency is 2.91 µM (active).

Question: Which Potency does the source give for `CSc1nc2sc3c(c2c(=O)n1C)CCC(C)C3` (stereo not drawn) here?
Answer: The Potency was 18.4 µM (active).

Question: With `COc1ccccc1Cc1c(-c2ccco2)nc2c3ccccc3ccn12` as the compound, how does the Potency read?
Answer: Its Potency is 7.31 µM (active).

Question: For `COc1ccc(Cl)cc1C(=O)O/N=C(\N)c1ccccn1`, which Potency is on record?
Answer: Its Potency is 2.91 µM (active).

Question: Which Potency does the source give for `Cc1noc(C)c1COc1ccccc1C(=O)NNC(=O)c1ccccc1F` here?
Answer: The Potency was 3.66 µM (active).

Question: For `CC(=O)Nc1ccc(S(=O)(=O)c2ccnc3cc(Cl)ccc23)cc1`, which Potency is on record?
Answer: The Potency was 14.6 µM (active).

Question: Which Potency does the source give for `Oc1c(-c2cc(-c3ccco3)[nH]n2)ccc2ccccc12` here?
Answer: The Potency was 2.31 µM (active).

Question: For `Cc1nc2sc(C(=O)c3ccccc3)c(N)c2c2c1CCCC2`, which Potency is on record?
Answer: The Potency was 3.66 µM (active).

Question: With `Cc1nnc(NC(=O)/C=C/c2ccco2)s1` as the compound, how does the Potency read?
Answer: Its Potency is 8.2 µM (active).

Question: With `O=C(/C=C/c1cccc([N+](=O)[O-])c1)n1cnc2ccccc21` as the compound, how does the Potency read?
Answer: The Potency was 4.61 µM (active).

Question: For `c1cc2c3c(cccc3c1)NN=N2`, which Potency is on record?
Answer: The Potency was 20.6 µM (active).

Question: For `N=c1oc2ccccc2cc1-c1nc(-c2ccccc2)cs1`, which Potency is on record?
Answer: Its Potency is 3.66 µM (active).

Question: Which Potency does the source give for `CCOC(=O)CCn1c(=O)c2cccn2c2cccnc21` here?
Answer: The Potency was 18.4 µM (active).

Question: With `Cc1ccc(S(=O)(=O)c2nc(S(C)(=O)=O)sc2N2CCC(C)CC2)cc1` as the compound, how does the Potency read?
Answer: The Potency was 20.6 µM (active).

Question: With `COc1cc(NC(=S)Nc2ccccn2)c(OC)cc1Cl` as the compound, how does the Potency read?
Answer: The Potency was 5.17 µM (active).

Question: Which Potency does the source give for `Cc1cc(=O)n2nc(-c3ccccc3)sc2c1C#N` here?
Answer: Its Potency is 4.11 µM (active).

Question: Which Potency does the source give for `COc1ccc(Cl)cc1NC(=O)c1cc(C)no1` here?
Answer: The Potency was 10.3 µM (active).

Question: For `Cc1cccc(NC(=O)Nc2ccc(Br)cc2)n1`, which Potency is on record?
Answer: Its Potency is 8.2 µM (active).

Question: Which Potency does the source give for `O=C(Cn1cnc2scc(-c3cccc([N+](=O)[O-])c3)c2c1=O)NCc1ccco1` here?
Answer: Its Potency is 7.31 µM (active).

Question: For `O=C(Nc1nccs1)c1cc(-c2ccco2)nc2ccccc12`, which Potency is on record?
Answer: The Potency was 8.2 µM (active).

Question: For `Cc1ccc(C(=O)N/N=C/c2ccc(-c3ccc(Br)cc3[N+](=O)[O-])o2)o1`, which Potency is on record?
Answer: Its Potency is 5.8 µM (active).

Question: With `c1ccc(N=Nc2cn[nH]c2-c2ccco2)cc1` as the compound, how does the Potency read?
Answer: Its Potency is 9.2 µM (active).
